Molecules are shown by their SMILES. Values joined by “and” are separate entries in the source; they are usually repeats but may differ in a detail not shown here. Equal entries are not always repeated. The panel holds about 79,000 compounds, 15% with a hit somewhere; the sample as a whole holds those more often. Where a structure was tested more than once in an assay, its records may differ in their call. Active and inactive are the calls of the source. No stated cut-off is given here; in the data, active means growth inhibition above about 70%; inactive means the rest.

The nature of the test: NCI Yeast Anticancer Drug Screen. Data for the mlh1 rad18 strain (AID 175). The note with it: S. cerevisiae mlh1 rad18 strain growth inhibition; at 5.0 µM (retest, dose inferred, filed as 0.5); stronger effect = higher value. Put shortly:
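Cells of a genetically altered yeast strain, deficient in DNA damage repair, were treated with compound. Their growth was then compared with that of vehicle-treated cultures to give inhibition.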
On to `COc1ccc2[nH]c3c(C)c4ccncc4c(C)c3c2c1`, for which the growth inhibition was 55% (inactive).

Consider `CC(=O)OC1OC(CI)C(OC(C)=O)C(OC(C)=O)C1OC(C)=O` (stereo not drawn), for which the growth inhibition was -1% (inactive).

Consider `Cc1cc(NS(=O)(=O)c2ccc(N=Nc3cc(N=Nc4ccc(S(=O)(=O)Nc5cc(C)nc(C)n5)cc4)c4c(NC(=O)C(Cl)Cl)cccc4c3OC(=O)C(Cl)Cl)cc2)nc(C)n1` (tested in a mixture with another compound), for which the growth inhibition was 21% (inactive).

As for `Oc1cc2c(cc1C(c1ccc3c(c1)OCO3)N1CCN(C(c3ccc4c(c3)OCO4)c3cc4c(cc3O)OCO4)CC1)OCO2` (stereo not drawn), the growth inhibition was 3% (inactive).

In the case of `O=[N+]([O-])c1ccc(N/N=C/CC(O)(C(F)(F)F)C(F)(F)F)c([N+](=O)[O-])c1`, the growth inhibition was 3% (inactive).

In the case of `CCCc1cc(=O)oc2c3c(c4c(c12)OC(C)(C)CC4)O[C@@H](C)[C@H](C)[C@H]3O`, the growth inhibition was -6% (inactive).

On to `O=Cc1cc(Br)ccc1O`, for which the growth inhibition is 17% (inactive) and 11% (inactive).

As to `Cc1n(-c2ccccc2)c2c([n+]1Cc1ccc([N+](=O)[O-])cc1)C(=O)c1ccccc1C2=O`, the growth inhibition was -8% (inactive).

For the molecule `Nc1ncnc2c1ncn2CCCl`, the growth inhibition was -2% (inactive).

For the molecule `CN(C)CCCN=c1c2ccccc2n(O)c2cccc([N+](=O)[O-])c12`, the growth inhibition is 7% (inactive).

With `CCOc1ccc2ccccc2c1C(Cc1ccc(Cl)cc1)NCCO` (stereo not drawn), the growth inhibition was 1% (inactive).

`COc1ccc(Oc2ccccc2N)cc1`: the growth inhibition was -3% (inactive).

As for `O=C1C(Cl)=C(Cl)C(Cl)(Cl)C(Cl)=C1Cl`, the growth inhibition is 37% (inactive) and 50% (inactive).

As for `CCCCCCCCCCCC(=O)CN1CCOCC1`, the growth inhibition was 31% (inactive).

On to `CCC(C)(C)c1cc(O)c(C(C)(C)CC)cc1O`, for which the growth inhibition was 10% (inactive).

For the molecule `CC[C@](O)(CC(=O)O[C@H]1C(=O)O[C@@H]2C[C@H]3C(C)=CC(=O)[C@@H](O)[C@]3(C)[C@H]3[C@@]4(O)OC[C@]32[C@@H]1[C@@H](C)[C@H]4O)C(C)C`, the growth inhibition is 50% (inactive).

As for `Nc1ccccc1Oc1ccc(Cl)cc1Cl`, the growth inhibition was 15% (inactive).

Take `O=C1Nc2ccccc2C1(O)C/C(=N/O)c1ccc2ccccc2c1` (stereo not drawn): the growth inhibition was 40% (inactive).

Regarding `NNC(=O)c1ccc(NC(=O)CSc2nc3ccccc3s2)cc1`, the growth inhibition is 86% (active).

With `C[C@H]1CC[C@H]([C@@H](C)[C@H]2[C@@H](O)C[C@H]3[C@@H]4CC[C@H]5C[C@@H](O)CC[C@]5(C)[C@H]4CC[C@]23C)NC1`, the growth inhibition was 28% (inactive) and -4% (inactive).

As for `CC(C)(c1ccc(O)cc1)c1ccc(O)cc1`, the growth inhibition was 6% (inactive) and 4% (inactive).

Take `O=C1/C(=C/c2ccc(Cl)cc2)CNC/C1=C\c1ccc(Cl)cc1`: the growth inhibition was 91% (active) and 66% (inactive).

Consider `CCN(CC)c1ccc(/C=C/c2ccnc3ccccc23)cc1`, for which the growth inhibition is 17% (inactive) and 16% (inactive).

As to `Oc1ccc(/C=N/NC(=S)NN2CCOCC2)nc1`, the growth inhibition was 42% (inactive).

With `COc1ccc(-c2c(C#N)c(-c3ccc(C)cc3)n(NS(=O)(=O)c3ccccc3)c(=O)c2C#N)cc1`, the growth inhibition is 91% (active).

Consider `c1ccc(-c2[nH]c3ccccc3c2-c2ccccn2)cc1`, for which the growth inhibition is 5% (inactive).

In the case of `Nc1cc2c(cc1Cl)[nH]c(=O)c1cc(Cl)ccc12`, the growth inhibition is 38% (inactive).

With `C1=C(c2ccccc2)N(CCc2ccccc2)C(c2ccccc2)=CN1Cc1ccccc1`, the growth inhibition was -4% (inactive).

As to `COC(=O)c1nnn(-c2ccc(S(N)(=O)=O)cc2)c1N`, the growth inhibition was -13% (inactive).

Consider `O=C1C(CN2CCOCC2)CCCC1CN1CCOCC1` (stereo not drawn), for which the growth inhibition was 3% (inactive).

As for `c1ccc(-c2nc3ccccc3[nH]2)cc1`, the growth inhibition was 0% (inactive).

For the molecule `O=Cc1cc([N+](=O)[O-])cc(CCl)c1O`, the growth inhibition is -123% (inactive).

`COC(=O)[C@]1(C)CCC[C@]2(C)c3ccc(C(C)C)cc3CC[C@@H]12`: the growth inhibition was -1% (inactive).

With `CCOC(=O)c1ccc(NCc2ccc3ccccc3n2)cc1`, the growth inhibition is -2% (inactive).

As to `CCCCCCCCCCCCCCCC(=O)NCC[N+](C)(C)C`, the growth inhibition was 36% (inactive).

For the molecule `OC(c1nc2ccccc2[nH]1)C(O)C(O)C(O)c1nc2ccccc2[nH]1` (stereo not drawn), the growth inhibition was -22% (inactive).

On to `O=[N+]([O-])c1ccc(N/N=C(/C=N/Nc2ccc([N+](=O)[O-])cc2)C(O)C(O)C(O)CO)cc1` (stereo not drawn), for which the growth inhibition was 70% (active) and 77% (active).

Take `c1ccc2c(c1)CNc1ccccc1-2`: the growth inhibition is 3% (inactive).

The values above are taken from PubChem BioAssay (NCI).
